Experimental data from PubChem BioAssay AID686970 (National Center for Advancing Translational Sciences (NCATS), 2013).
The campaign covered roughly 360,000 compounds. About 6,000 (1.7%) were called active. About 8% were inconclusive and are not listed. The call rests on the fitted dose curve; in most records, active means well fitted cell-killing curve with a large enough effect; inconclusive means small, poorly fitted or top-dose-only effect, or effect the other way; inactive means flat fitted curve, though single readings scatter. The sample as a whole holds a higher share of actives than the screen did.

Test: qHTS for induction of synthetic lethality in tumor cells producing 2HG: qHTS for the HT-1080-NT fibrosarcoma cell line; further: nearly all actives have a fitted effect of over 55% in size
Details: HT-1080-NT fibrosarcoma viability, CellTiter-Glo ATP luminescence, 48 h; series mostly up to 46.1 µM; activity, negative = less viability: at the top concentration
Text: Unbiased genomic sequencing for 22 glioma genomes found recurrent mutation of IDH1 on chromosome 2q33, a gene encoding the cytosolic isoform of IDH1 associated with the tricarboxylic acid cycle (TCA) that catalyzes the oxidative decarboxylation of isocitrate, yielding alpha-ketoglutarate and CO2 via NADP+ to NADPH conversion. Subsequent studies confirmed the recurrent IDH mutations in up to 70% of secondary gliomas and in 10% of AML cases. In addition, the somatic mutation of cancer-associated IDH1 is a point mutation resulting in various amino-acid substituents at Arginine132 (IDH1 R132), a key residue found in the enzyme's active site that when mutated, results in the loss-of-function in metabolizing isocitrate but confers a gain-of-function to produce the oncometabolite 2-hydroxyglutarate (2HG). This in effect defines IDH1 as an oncogene and provides an extraordinary opportunity to discover chemical probes against mutant IDH1 that may translate into much needed new therapies for glioma and AML patients.
This assay aims to perform a synthetic lethal screen for chemical probes specific for 2HG-producing tumor cells using matched paired cell lines (1) HT-1080-NT fibrosarcoma cell line that overproduces 2HG and (2) HT-1080-IDH1KD cell line which has IDH1 expression knocked-down. Desirable compounds are toxic to the NT fibrosarcoma cells but not to the IDH1KD cell line. The data in this AID corresponds to the results of the qHTS against the HT-1080-NT fibrosarcoma cell line.
[1] Dang L, Jin S, Su SM. IDH mutations in glioma and acute myeloid leukemia. Trends of Mol Med. 2010; 16(9): 387-97.
[2] Dang L et al. Cancer-associated IDH1 mutations produce 2-hydroxyglutarate. Nature. 2010; 465(7300):966.
NIH Molecular Libraries Probe Production Centers Network [MLPCN]
NIH Chemical Genomics Center [NCGC]
Assay Submitter (PI): Lenny Dang Ph.D., Agios Pharmaceuticals
Suspensions of trypsinized HT-1080-NT cells were dispensed into white, tissue culture-treated, solid 1536-well plates at 5uL/well (750 cells/well final concentration) in RPMI medium supplemented with 5% FBS. Plates were incubated at 37 degrees C for 2 hours, after which 23 nL of compounds or DMSO were delivered to each well using a pin tool. Plates were then incubated at 37 degrees C for an additional 48 hours. CellTiter-Glo viability reagent (Promega) was dispensed into wells (2.5uL/well) and incubated at room temperature for 10 minutes. The plates were measured on a PerkinElmer ViewLux plate reader for luminescent signal (clear filter, 1 sec exp). DMSO-treated control wells and media-only (no cells) control wells were used to normalize %Activity of identified toxic compounds; DMSO-treated wells corresponded to 0%Activity (100% viability), while media-only controls were used to normalize 100%Activity (0% viability).
Concentration-response curves were fitted to the signals arising from the resulting luminescence. The concentration-effect curves were then classified based on curve quality (r2), response magnitude and degree of measured activity, and compounds were subsequently categorized based on their curve class.
Potency means the concentration at half of the fitted maximal effect.

| Compound | activity, negative = less viability | Potency |
| --- | --- | --- |
| Cc1ccc(Cc2c(-c3ccccc3)nc3ccc(Cl)cn23)cc1 | -0.274% (inactive) | – |
| COc1cc(CNc2ncnc3c2ncn3[C@H]2CN(Cc3cccs3)C[C@@H](CO)O2)cc(OC)c1OC | -19.8% (inactive) | – |
| CN1CCN(C2Cc3ccc(Cl)cc3Sc3ccc(F)cc32)CC1 (configuration not stated) | – | 14.6 µM (active) |
| O=C(NC(c1ccc(-c2ccccc2)cc1)c1cnccn1)C1CCN(CCOc2ccc(Cl)cc2Cl)CC1 (configuration not stated) | – | 20.6 µM (active) |
| CCCCn1nnnc1C1(C)CCC(=O)N1Cc1ccc(OC)c(OC)c1 (configuration not stated) | 18% (inactive) | – |
| C[C@H]1COc2cc(N3CCSCC3)ccc2S(=O)(=O)N1 | 17.1% (inactive) | – |
| O=C(N=C1SC2CS(=O)(=O)CC2N1Cc1ccccc1)c1ccccc1 (configuration not stated) | 2.42% (inactive) | – |
| Clc1cccc(N=C2NN=C(c3ccc4c(c3)OCCO4)CS2)c1 | – | 10 µM (active) |
| O=C1c2cccc3c([N+](=O)[O-])ccc(c23)C(=O)N1CC1CCCO1 (configuration not stated) | – | 23.1 µM (active) |
| CC(=O)NN=C(C)c1ccc(NC(=O)C2CC2)cc1 | -2.35% (inactive) | – |
| CC1(C(=O)NS(=O)(=O)c2cccc(F)c2)CCN1C(=O)Cc1cc(F)ccc1F (configuration not stated) | 27.2% (inactive) | – |
| CCCCCCN1CCN(C2CN(Cc3cn(CCCCCC)nn3)S(=O)(=O)C2)CC1 (configuration not stated) | -28.1% (inactive) | – |
| CCc1ccc(CNC(=O)C2CCN(c3nnc(C)c4c(C)n(-c5ccc(C)cc5)nc34)CC2)cc1 | – | 13 µM (active) |
| CC(=O)c1ccc(Nc2nc(C(N)c3ccccc3)cs2)cc1 (configuration not stated) | -1.4% (inactive) | – |
| Cc1onc(-c2ccccc2)c1-c1nnc(COC(=O)c2ccc(N(C)C)cc2)o1 | -9.65% (inactive) | – |
| O=C(CCN1CCCCC1)Nc1ccc(F)c(F)c1 | -0.559% (inactive) | – |
| COc1cccc(NC(=O)C2(C)CCN2Cc2ccccc2Cl)c1 (configuration not stated) | -22.6% (inactive) | – |
| O=C(NCc1ccccc1)C1CNCC(C(=O)NCc2ccccc2)C1 (configuration not stated) | 5.71% (inactive) | – |
| COc1cc(OC)c(N2CC(C(=O)Nc3cc(Cl)ccc3N3CCOCC3)CC2=O)cc1Cl (configuration not stated) | – | 5.8 µM (active) |
| CCOc1ccc(Cn2nnc(C(=O)Nc3ccc(OC)cc3OC)c2N)cc1 | -2.78% (inactive) | – |
| CS(=O)(=O)Nc1cccc(-c2cn3ccccc3n2)c1 | 23.4% (inactive) | – |
| COc1ccc(C2=Nc3ccccc3NC(=O)C2N(C(=O)c2cc3ccccc3[nH]2)c2ccccc2)cc1 (configuration not stated) | -15.6% (inactive) | – |
| O=C(Nc1ccc(Cl)cc1)C1Cc2c(-c3ccc4c(c3)OCO4)ccnc2O1 (configuration not stated) | -26.5% (inactive) | – |
| N=c1n(Cc2ccc(Cl)cc2)c2ccccc2n1CC(O)c1ccco1 (configuration not stated) | – | 23.1 µM (active) |
| O=C(C[C@H]1C[C@@H]2c3cc(NC(=O)C4CCC4)ccc3O[C@@H]2[C@H](CO)O1)NC1CCCCC1 | 4.93% (inactive) | – |
| COc1cccc(-n2cc(C(=O)O)c3ccccc3c2=O)c1 | – | 14.1 µM (active) |

| Compound | activity, negative = less viability | Potency |
| --- | --- | --- |
| N/C(=N/O)c1cccn1Cc1ccccc1[N+](=O)[O-] | 10.5% (inactive) | – |
| COc1cccc(CNc2nc(NCc3cccs3)nc3ccsc23)c1 | – | 18.4 µM (active) |
| Cc1cccc(S(=O)(=O)N(C)C[C@@H]2OCc3cnnn3CCCC(=O)N([C@H](C)CO)C[C@@H]2C)c1 | -1.34% (inactive) | – |
| COc1ccc(S(=O)(=O)N(C)C[C@H]2OCc3cnnn3CCCC(=O)N([C@H](C)CO)C[C@H]2C)cc1 | 15.6% (inactive) | – |
| CCN(CC)C(=O)C1=C(C)N(Cc2ccc(OC)cc2)C(=O)C(CC(=O)NCCCCc2ccccc2)C1 (configuration not stated) | -11.6% (inactive) | – |
| CC1(C)OC(=O)C2=C(C[C@@H](C3CCCCC3)O[C@@H]2c2ccc(Cl)cc2)O1 | 12.4% (inactive) | – |
| O=C1C(=O)N(CC2COc3ccccc3O2)c2ccccc21 (configuration not stated) | -5.04% (inactive) | – |
| COc1ccc(CNC(=O)C2CC(c3ccc(C(F)(F)F)cc3)=NO2)cc1 (configuration not stated) | -10.4% (inactive) | – |
| CN1CCN(C(=O)c2ccc(-c3cc4nc(NCc5cccnc5)n(C)c(=O)c4s3)cc2)CC1 | -6.36% (inactive) | – |
| CC(C)CNC(=O)C1(C)CCCN1C(=O)CSc1ccccc1 (configuration not stated) | 20.3% (inactive) | – |
| CCCOc1ccc(C(=O)CCC(=O)OC(C)C(=O)Nc2ccc(NC(C)=O)cc2)cc1 (configuration not stated) | 4% (inactive) | – |
| CCN(Cc1ccncc1)C(=S)Nc1ccccc1C | 13.2% (inactive) | – |
| COCCCn1c(=O)/c(=C/c2ccccc2OC(C)C)s/c1=C(\C#N)C(=O)Nc1ccc(C(=O)O)cc1 | -16% (inactive) | – |
| Nc1nc2c(ncn2[C@@H]2O[C@H](CNCc3ccc(OCCCN4CCOCC4)cc3)[C@@H](O)[C@H]2O)c(=O)[nH]1 | 23.9% (inactive) | – |
| O=C1/C(=C/c2cccs2)CCc2ccccc21 | 2.39% (inactive) | – |
| C/C(=N\NC(=O)c1ccoc1C)c1ccccc1O | – | 3.26 µM (active) |
| CCOc1ccccc1NC(=O)Cn1ncc2ccc([N+](=O)[O-])cc21 | -2.56% (inactive) | – |
| CCOC(=O)C(NC(C)=O)C(=O)Nc1ccc(OC)cc1 (configuration not stated) | 14.9% (inactive) | – |
| CCOC(=O)CNC(=O)N1c2ccccc2Sc2ccccc21 | 0% (inactive) | – |
| COC(=O)c1ccc(C2CC(=O)Nc3cc(OC)c(OC)cc32)cc1 (configuration not stated) | 1.74% (inactive) | – |
| COc1ccccc1-n1c(SCC(=O)Nc2ccc(Cl)cc2)nc(O)c(Cc2ccccc2)c1=O | -8.27% (inactive) | – |
| CCOC(=O)c1ccccc1OC(=O)Oc1ccccc1C(=O)OCC | -20.1% (inactive) | – |
| COc1ccc(S(=O)(=O)NC(=O)C2(C)CCN2C(=O)COc2ccc(Cl)cc2)cc1 (configuration not stated) | 15.6% (inactive) | – |
| COc1ccc(C(=O)Nc2ccccc2C(=O)N/N=C/c2ccc(O)c(OC)c2)cc1 | – | 5.8 µM (active) |
| Cc1cccc(C)c1NC(=O)C(Cl)C(=O)c1ccccc1 (configuration not stated) | – | 16.4 µM (active) |
| CN(C)C(CNC(=O)c1cc2ccccc2o1)c1ccccc1 (configuration not stated) | -8.25% (inactive) | – |
